Source: PubChem (University of Kansas High Throughput Screening Laboratory)
This is one part of a sample in which hits are shown more often than they occur.
Pf apPOL block = Pf-apPOL DNA polymerase inhibition. Recombinant Pf-apPOL, molecular beacon fluorescence, 1.5 h. 210,000 compounds, 0.25% hits. inhibition, % at 10 µM
mHTT CaM bind = mHTT-calmodulin interaction abrogation | 190,000 compounds, 3.6% hits | inhibition, % at 15 µM | AlphaScreen His-mHTT/GST-CaM binding, luminescence | AID 1671202 | P42858
Numbers stand for hits; - = inactive; . = not tested or not shown; ! = not active in a repeat. Cut-off read from the data, not from the text of the source: active = inhibition above about 50%; inactive = the rest.

SMILES	Pf apPOL block	mHTT CaM bind
COc1cc(NS(=O)(=O)c2cccc(C(F)(F)F)c2)c(OC)cc1Cl	-	.
COc1ccc(C2CC(C(F)(F)F)n3nc(C(=O)Nc4cc(C)ccc4C)cc3N2)cc1OC (stereo not drawn)	-	-
Cc1cc(C)nc(Nc2nc(C(=O)NCC3CCCO3)cs2)n1 (stereo not drawn)	-	-
COc1ccc(C2=NN3C(C2)c2cc(Br)ccc2OC32C(=O)Nc3ccccc32)cc1 (stereo not drawn)	-	100
O=C(NCc1ccc(F)cc1)C1CCCN(C(=O)c2ccccc2F)C1 (stereo not drawn)	-	-
COc1cc(-c2nc(N3CCCC(C)C3)c3ccccc3n2)cc(OC)c1OC (stereo not drawn)	-	-
NC(=O)c1ccc(Oc2cccc(Oc3ccc(C(N)=O)cc3)c2)cc1	-	-
COc1nccnc1NS(=O)(=O)c1ccc(NC(=O)COc2cc(C)c(Cl)c(C)c2)cc1	-	50
CC(C)CNc1nc2c(c(=O)n(Cc3ccc(Cl)cc3Cl)c(=O)n2C)n1C	-	-
O=C1OC(C(=O)Nc2c(Cl)cccc2Cl)Cc2ccccc21 (stereo not drawn)	-	-
O=C(c1ccccc1)N1CCc2nc3cc(-c4ccccc4)[nH]n3c(=O)c2C1	-	-
Cc1cc(OCC(=O)N2N=C3CCCCC3C2(O)C(F)(F)F)ccc1Cl (stereo not drawn)	-	80
Cc1ccc(S(=O)(=O)NC(=O)NCCNc2ncc(C(F)(F)F)cc2Cl)cc1	-	.
Cc1cc(=O)oc2c3c(ccc12)OCN(c1ccc(Cl)cc1)C3	-	-
COc1ccccc1C=C1Oc2c(ccc3c2CN(Cc2ccncc2)CO3)C1=O	-	-
Cc1ccc(C)c(NC(=O)CCCOc2ccc(Cl)cc2)c1	-	-
COc1ccccc1-n1nc(C(=O)N2CCC(Cc3ccccc3)CC2)c2ccccc2c1=O	-	58
O=C(CSc1cn(Cc2ccc(Cl)cc2)c2ccccc12)N1CCCCC1	-	-
COc1ccc(OC)c(Nc2nc(CC(=O)NCCc3c[nH]c4ccccc34)cs2)c1	-	53
Cc1ccc(C2CC(c3ccccc3)=NN2C(=O)CN2CCOCC2)cc1 (stereo not drawn)	-	-
CCOC1=CC(=Cc2c(N)n3nc(COc4ccccc4)sc3nc2=O)C=CC1=O	-	-
CCN1CCCn2cc(S(=O)(=O)NCc3ccc(F)c(Cl)c3)cc2C1=O	-	-
CCCCSc1nnc2c(n1)OC(/C=C/c1ccco1)Nc1ccccc1-2 (stereo not drawn)	-	-
O=C(C1=COCCO1)N1CCN(c2nc3ccc([N+](=O)[O-])cc3s2)CC1	-	-
Cc1ccc(Cl)cc1NC(=O)CC1Sc2ccccc2NC1=O (stereo not drawn)	-	-
SMILES	Pf apPOL block	mHTT CaM bind
CC1(C)C(C=C(Cl)Cl)C1C(=O)Nc1sc2c(c1C#N)CCCC2 (stereo not drawn)	91.8	-
O=C(CCc1ccccc1)N1CCCCCC1	-	-
CC1SC2(C(=O)Nc3ccccc32)N(c2cccc(Cl)c2)C1=O (stereo not drawn)	-	-
Cc1ccc2c(c1)c1c(n2CC(O)CNCc2ccco2)CCCC1 (stereo not drawn)	-	55
COc1ccc(NC(=O)CCC2CCCN(c3cc(NC4CC4)ncn3)C2)c(OC)c1 (stereo not drawn)	-	59.7
Cc1cc(C)cc(Oc2c(C(F)(F)F)oc3c(CN4CCN(C)CC4)c(O)ccc3c2=O)c1	-	-
CCCn1cc2c3c(cccc31)CN(C(=O)CC(C)(C)C)CC2	-	-
COCC(=O)NCCc1ccc(OC)c(OC)c1	98	-
CCc1cc2c(SCC(=O)Nc3ccc(Cl)cc3)ncnc2s1	-	-
COc1ccc(C2CC(c3cccc(F)c3)=NN2C(=O)CN2CCOCC2)cc1 (stereo not drawn)	-	73.7
Cc1nc2c(C(=O)N3CCCC(C)C3)cnn2c(C)c1Cc1ccc(Cl)cc1 (stereo not drawn)	-	100
Cc1ccc2c(c1)C1=C(C(c3cccs3)O2)C(c2ccccc2)n2ncnc2N1 (stereo not drawn)	-	-
CSc1nnc2c(n1)OC(c1cccs1)Nc1ccccc1-2 (stereo not drawn)	-	-
CSc1ccc(N2CC(c3nnc(NC(=O)c4ccc(Cl)cc4)o3)CC2=O)cc1 (stereo not drawn)	-	-
COc1cc(C)c(S(=O)(=O)n2c([N+](=O)[O-])cnc2C)cc1C	-	-
Cc1cccc(NC(=O)Cc2nc(-c3ccccc3)n[nH]2)c1C	-	-
Brc1csc(CN2CCc3nc(N4CCCC4)ncc3C2)c1	-	99
O=C(ON=C1CC2CCCC(C1)N2Cc1ccccc1)c1ccccc1	-	.
OCCNCCOc1ccc(Br)cc1	-	-
O=Cc1ccc(-c2cc(C(=O)O)cc(C(=O)O)c2)o1	-	-
Cc1ccc(-c2csc(Nc3ccccc3)n2)cc1	-	61
COCC(=O)N1CCCC2(C1)Nc1ccccc1NC2=NCc1ccccc1 (stereo not drawn)	-	51.0
Cc1ccc(-c2c([C@H]3[C@@H]4C=CCC[C@@]4(C)C(=O)N3Cc3ccccc3)ccc3ccccc23)cc1	-	-
O=C(Nc1cc(Cl)ccc1O)c1cc2n(n1)C(C(F)(F)F)CC(c1ccc(Cl)cc1)N2 (stereo not drawn)	-	89.0
COc1ccc(CCNC(=O)CCN2N=C(c3ccccc3)CCC2=O)cc1OC	-	-
SMILES	Pf apPOL block	mHTT CaM bind
N#CC1=C(N)OC2=C(C(=O)CC(c3ccccc3)C2)C1c1ccc([N+](=O)[O-])cc1 (stereo not drawn)	-	-
O=C(c1cc2cn(C3CC3)cc2s1)N1CCOCC1	-	-
CSc1nc2c(c(Nc3ccc(C)cc3)n1)CCC2	-	-
CCCN1CCC(=O)N([C@H](COc2ccccc2)CC(C)C)CC1	-	-
O=C(NCc1ccc(N2CCCC2)cc1)c1ccc(N2CCNC(c3ccccc3)C2)nc1 (stereo not drawn)	-	79
Cc1cc(NC(=O)CSc2cn(CCNC(=O)c3c(F)cccc3F)c3ccccc23)no1	-	-
O=C(COC(=O)c1cc2cc([N+](=O)[O-])ccc2oc1=O)c1ccc2ccccc2c1	-	-
Cc1cccc(-c2nc3n(n2)C(c2ccc(O)cc2)C2=C(CC(C)(C)CC2=O)N3)c1 (stereo not drawn)	-	-
Cc1cc(C)n(-c2ccc(Nc3ccc(NC(=O)c4ccco4)cc3)nn2)n1	-	66.8
COc1ccc(C(O)=C2C(=O)C(=O)N(c3nnc(C)s3)C2c2ccc(Cl)c(Cl)c2)cc1 (stereo not drawn)	-	100
Cc1c(Cl)cccc1NC(=O)c1ccc([N+](=O)[O-])cc1Cl	-	-
Brc1c(Br)c(Br)c2[nH]cnc2c1Br	-	.
CCC(C)(C)c1ccc(OCC(O)CN2CCOCC2)c(C(C)(C)CC)c1 (stereo not drawn)	-	94.0
c1ccc(-c2ccccn2)nc1	-	.
O=C(Nc1ccc(O)cc1)C1CC=CCC1 (stereo not drawn)	-	69.7
COC(CNC(=O)c1cnn2c(C)c(Cc3ccccc3)c(C)nc12)OC	-	-
O=C(COc1ccccc1F)NCCn1nc(-c2ccco2)ccc1=O	-	-
OC(COCCC12CC3CC(CC(C3)C1)C2)CN1CCN(c2ccccn2)CC1 (stereo not drawn)	-	-
OCc1nc2ccccc2n1CCOc1ccc(Cl)cc1Cl	-	-
COc1ccc(C=CC(=O)c2cc(C)ccc2O)c(OC)c1	-	67
COc1cc(/C=C2\C(=O)ON=C2C)ccc1OCc1ccccc1Cl	-	-
CCOc1nc(NCCN2CCOCC2)nc(Nc2ccc(I)cc2)n1	-	57
O=C(Oc1ccc2c(c1)OC(=Cc1cccnc1)C2=O)c1ccncc1	-	-
CCOc1cc([N+](=O)[O-])cc(/C=C2\SC(=O)NC2=O)c1O	71	-
COc1ccc(CNC(=O)CN2CCN(C(=O)Nc3ccc(F)cc3)CC2=O)c(OC)c1	-	-
